For assay [1], the system named is Vero E6 infected with SARS-CoV-2. In words: morphology score (similarity to uninfected cells); higher = more like uninfected cells. The settings on record: 24 h.
Assay [2] has the same test system. In words: SARS-CoV-2 infection rate relative to infected DMSO; higher = more infection, active = 60 or less. To be noted: 24 h.

Compound `c1nc(CC2CCNCC2)c[nH]1` [immepip] (10 µM) yielded a morphology score in assay [1] of 0.0471. Also, in assay [2], the SARS-CoV-2 infection rate was 101% (inactive).

In the case of `NCC(CS(=O)(=O)O)c1ccc(Cl)cc1` (stereo not given) [saclofen] (10 µM), the morphology score in assay [1] was 0.194. The SARS-CoV-2 infection rate in assay [2] was 94.5% (inactive).

As for `O=S(=O)(NCC1CC1)c1ccc(Nc2nccc(N3CCCc4cc(O)ccc43)n2)cc1` [pyrintegrin] (0.833333 µM), in assay [1], the morphology score turned out to be 0.71. In addition, the SARS-CoV-2 infection rate in assay [2] is 60.5% (inactive).

`O=C(O)C1=C[C@@H](O)[C@@H](O)[C@H](O)C1` [shikimic-acid] (10 µM) yielded a morphology score in assay [1] of 0.0235. Further, in assay [2], the SARS-CoV-2 infection rate was 108% (inactive).

Compound `Cc1nc2c(OCc3ccccc3)cccn2c1CC#N` (10 µM) displayed a morphology score in assay [1] of 0.0125. In addition, the SARS-CoV-2 infection rate in assay [2] is 110% (inactive).

`COc1cc(/C=C/C(=O)O)ccc1O` [ferulic-acid] (10 µM) yielded a morphology score in assay [1] of -0.0443. The SARS-CoV-2 infection rate in assay [2] was 110% (inactive).

`C[C@@H](CN)CC(=O)O` [3-methyl-GABA] (10 µM) gave a morphology score in assay [1] of 0.0225. Further, the SARS-CoV-2 infection rate in assay [2] was 102% (inactive).

In turn, `O=c1[nH]c2ccc(Cl)cc2c(N[C@@H]2CN3CCC2CC3)c1-c1nc2ccccc2[nH]1` (10 µM) displayed a morphology score in assay [1] of -0.162. Besides, in assay [2], the SARS-CoV-2 infection rate is 110% (inactive).

`O=C1c2cccc(O)c2C(=O)c2c(O)cc(CO)cc21` [aloe-emodin] (10 µM) had a morphology score in assay [1] of 0.29. In addition, the SARS-CoV-2 infection rate in assay [2] is 101% (inactive).

Consider `C#C[C@]1(OC(C)=O)CC[C@H]2[C@@H]3CCC4=CC(=NO)CC[C@@H]4[C@H]3CC[C@@]21CC` (mixture of isomers) [norgestimate] (10 µM), for which the morphology score in assay [1] amounted to 0.111. The SARS-CoV-2 infection rate in assay [2] was 108% (inactive).

As for `COc1cc2nc(N3CCN(C(=O)c4ccco4)CC3)nc(N)c2cc1OC` [prazosin] (10 µM), in assay [1], the morphology score is -0.0585. For the same compound, in assay [2], the SARS-CoV-2 infection rate is 107% (inactive).

In assay [1], `COCCNC(=O)Cn1cnc([N+](=O)[O-])n1` [sanazole] (10 µM) had a morphology score of 0.122. For the same compound, the SARS-CoV-2 infection rate in assay [2] was 93% (inactive).

In assay [1], `NS(=O)(=O)c1cc2c(cc1Cl)NC(C(Cl)Cl)NS2(=O)=O` (stereo not given) [trichlormethiazide] (10 µM) had a morphology score of 0.0616. Further, in assay [2], the SARS-CoV-2 infection rate is 100% (inactive).

In assay [1], `CN[C@@H](C)C(=O)N[C@H]1CCCC[C@H]2CC[C@@H](C(=O)N[C@@H](c3ccccc3)c3cn(CCCCc4ccc(CCCCn5cc([C@@H](NC(=O)[C@@H]6CC[C@@H]7CCCC[C@H](NC(=O)[C@H](C)NC)C(=O)N76)c6ccccc6)nn5)cc4)nn3)N2C1=O` (10 µM) returned a morphology score of 0.155. The SARS-CoV-2 infection rate in assay [2] is 98% (inactive).

In assay [1], `[I-].[K+]` [potassium-iodide] (10 µM) yielded a morphology score of -0.0371. Further, the SARS-CoV-2 infection rate in assay [2] was 114% (inactive).

As for `CC(C)OC(=O)OCOP(=O)(CO[C@H](C)Cn1cnc2c(N)ncnc21)OCOC(=O)OC(C)C` [tenofovir-disoproxil] (10 µM), in assay [1], the morphology score is -0.00661. In addition, the SARS-CoV-2 infection rate in assay [2] was 116% (inactive).

On to `O=C(O)[C@@H](S)[C@@H](S)C(=O)O` [dimercaptosuccinic-acid] (10 µM), for which, in assay [1], the morphology score was 0.102. The SARS-CoV-2 infection rate in assay [2] was 100% (inactive).

Take `CN1C(=O)N(c2cc(Cl)cc(Cl)c2)C(=O)[C@@]1(C)Cc1ccc(Br)cc1` (10 µM): the morphology score in assay [1] worked out at 0.25. In assay [2], the SARS-CoV-2 infection rate was 96.5% (inactive).

Take `CC(C)COc1ccc(CNC(=O)N(Cc2ccc(F)cc2)C2CCN(C)CC2)cc1` [pimavanserin] (10 µM): in assay [1], the morphology score is 0.709. Moreover, in assay [2], the SARS-CoV-2 infection rate is 23% (active).

For the compound `O=C1NN(C(=O)Nc2ccc(Br)cc2)[C@@H](c2ccccc2)[C@@H]1c1ccccc1` (10 µM), in assay [1], the morphology score is -0.176. Besides, the SARS-CoV-2 infection rate in assay [2] was 108% (inactive).

The compound `CNC(=N)NC(=O)Nc1c(C)cccc1C` [lidamidine] (10 µM) registered a morphology score in assay [1] of -0.327. In addition, the SARS-CoV-2 infection rate in assay [2] is 118% (inactive).

`CCCC[C@H](NC(C)=O)C(=O)N[C@H]1CC(=O)NCCCC[C@@H](C(=O)O)NC(=O)[C@H](Cc2c[nH]c3ccccc23)NC(=O)[C@H](CCCNC(=N)N)NC(=O)[C@@H](Cc2ccccc2)NC(=O)[C@H](Cc2c[nH]cn2)NC1=O` [bremelanotide] (10 µM): the morphology score in assay [1] stood at 0.067. In addition, the SARS-CoV-2 infection rate in assay [2] is 96.5% (inactive).

`CCOc1ccc(/C=C2\NCCc3cc(OCC)c(OCC)cc32)cc1OCC` [drotaverine] (10 µM): the morphology score in assay [1] stood at 0.156. For the same compound, the SARS-CoV-2 infection rate in assay [2] was 104% (inactive).

For the compound `COc1ccc(CCNCC(O)COc2cccc(C)c2)cc1OC` (stereo not given) [bevantolol] (10 µM), the morphology score in assay [1] was -0.027. Also, the SARS-CoV-2 infection rate in assay [2] is 110% (inactive).

In assay [1], `C[C@@H](Oc1ccc2[nH]nc(/C=C/c3cnn(CCO)c3)c2c1)c1c(Cl)cncc1Cl` (10 µM) yielded a morphology score of -0.00865. Moreover, the SARS-CoV-2 infection rate in assay [2] is 120% (inactive).

`NC(=O)c1nc(F)cnc1O` [favipiravir] (10 µM): in assay [1], the morphology score amounted to 0.0924. In addition, the SARS-CoV-2 infection rate in assay [2] was 104% (inactive).

`CCOc1ccc(S(=O)(=O)O)c2cccnc12` [actinoquinol] (10 µM) had a morphology score in assay [1] of 0.0631. In assay [2], the SARS-CoV-2 infection rate was 112% (inactive).

`COC(=O)Nc1ccc(-c2nc(N3CCOCC3)c3cnn(C4CCN(C(=O)OC)CC4)c3n2)cc1` (0.833333 µM) registered a morphology score in assay [1] of 0.00734. The SARS-CoV-2 infection rate in assay [2] was 120% (inactive).

Compound `CCC(=O)O[C@@H](O[P@@](=O)(CCCCc1ccccc1)CC(=O)N1C[C@H](C2CCCCC2)C[C@H]1C(=O)O)C(C)C` [fosinopril] (10 µM) displayed a morphology score in assay [1] of -0.0286. Further, in assay [2], the SARS-CoV-2 infection rate was 104% (inactive).

In turn, `CN1CCC(CNc2ccc3ncc(-c4cccc(OC(F)(F)F)c4)n3n2)CC1` (0.833333 µM) had a morphology score in assay [1] of 0.201. For the same compound, the SARS-CoV-2 infection rate in assay [2] was 108% (inactive).

The values above are taken from the supplement of paper PMC13380429.
